Reference: PubChem BioAssay AID1662 (Broad Institute, 2009)
Among all 300,000 compounds or so, about 4,000 (1.3%) were called active. The sample holds actives, similar compounds and a random draw of the others, so the mix is not that of the screen.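 How the source made its calls: active means mean replicate score, as percent of positive control median, at least 50; inconclusive means mean below 50 but one replicate at or above 50; inactive means mean and every replicate below 50.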

test: kanamycin survival loss of SKKanGAS strain – BacTiter-Glo luminescence, streptokinase expression inhibitor project, primary screen (AID 1662);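 further: strain carries kanamycin resistance gene driven by streptokinase promoter and grows in 40 µg/ml kanamycin; loss of luminescence reflects streptokinase promoter inhibition or plain growth inhibition; 0% = median of DMSO wells and 100% = positive control at its reference dose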; details: S. pyogenes SKKanGAS, kanamycin growth, 6 h, at 7.5 µM, hits give high values

Row | SMILES | inhibition
1 | O=C(NCc1ccncc1)C1CCCN(S(=O)(=O)c2ccc(Br)cc2)C1 (configuration not stated) | 3.53% (inactive)
2 | CCn1cc(C(=O)NCCO)c(=O)c2cc(F)c(N3CCN(C)CC3)cc21 | 1.21% (inactive)
3 | CC(C)(C)NC(=O)CN(C(=O)c1ccc(Cl)nc1)c1cccc2ccccc12 | -17.5% (inactive)
4 | COc1ccccc1OCc1nc2ccccc2s1 | 21% (inactive)
5 | Cc1ccc(S(=O)(=O)N2CC(C)N(S(C)(=O)=O)C2)cc1 (configuration not stated) | -4.98% (inactive)
6 | O=C(c1ccc(F)cc1)C1CCN(Cc2cn[nH]c2-c2ccccc2)CC1 | -0.535% (inactive)
7 | COc1cc2cc(C(=O)N/N=C/c3cccc(OC)c3OC)[nH]c2cc1OC | 2.92% (inactive)
8 | NC(=O)c1ccc(NC(=O)COC(=O)c2c3c(nc4ccccc24)/C(=C\c2ccc4c(c2)OCO4)CCC3)cc1 | 64% (active)
9 | COc1cccc(/C=N/NC(=O)c2[nH]nc3c2CCc2ccccc2-3)c1O | 79% (active)
10 | O=C(Cc1csc(Nc2nc(=S)[nH]c3ccccc23)n1)NCCCN1CCN(c2cccc(Cl)c2)CC1 | 67.8% (active)
11 | Cc1cccc(N2CCN(C(=O)c3cnn4c(C(F)F)cc(-c5ccccc5)nc34)CC2)c1C | 38.6% (inactive)
12 | O=c1c([N+](=O)[O-])cc(C(F)(F)F)cn1Cc1cccc(Cl)c1 | -8.03% (inactive)
13 | CC1(C)S[C@@H]2[C@H](NC(=O)COc3ccccc3)C(=O)N2C1C(=O)OCc1ccccc1 (some centres not stated) | 97% (active)
14 | COc1ccccc1Oc1nc(-c2cccnc2)nc2ccccc12 | 5.74% (inactive)
15 | O=C(OCc1ccc(-c2ccccc2)cc1)c1cccc(O)c1 | 54.9% (active)
16 | Cc1ccc(NS(=O)(=O)c2ccc(C)c(NC(=O)COc3ccc4ccccc4c3)c2)c(C)c1 | 29.6% (inactive)
17 | COCC(C)n1c(C)cc(C(=O)CSc2cc(C)c3ccccc3n2)c1C (configuration not stated) | 2.07% (inactive)
18 | O=C(Nc1cc(C(F)(F)F)ccc1Cl)C(=O)N1CCCCC1 | -4.87% (inactive)
19 | CSCCNC(=O)c1ccc2nc(Cc3ccccc3F)oc2c1 | 2.77% (inactive)
20 | CCNc1nc(NC(C)C)nc(N2CC(=O)N(CC(=O)OCC)C2=N)n1 | 0.266% (inactive)
21 | COc1ccccc1C(=O)NCCC(=O)NN1C(=O)NC2(CCCCC2)C1=O | -9.03% (inactive)
22 | COc1ccc(OCC(=O)NCCS(=O)(=O)N2CCN(c3ccc(F)cc3)CC2)cc1 | -2.54% (inactive)
23 | COCC1CCN(C(=O)CCc2nnc(C3(c4ccc(Cl)cc4)CCC3)o2)C1 (configuration not stated) | 49.5% (active)

Row | SMILES | inhibition
24 | CC1CCCCC1NC(=O)CCS(=O)(=O)c1ccc2c(c1)NC(=O)CO2 (configuration not stated) | 6.59% (inactive)
25 | CCC(C)C(=O)Nc1cc([N+](=O)[O-])ccc1Cl (configuration not stated) | -5.67% (inactive)
26 | Cc1noc(C)c1C(=O)N(CC(=O)NC1CCCC1)Cc1ccccc1F | 2.6% (inactive)
27 | O=C(NCCC1CCCCN1S(=O)(=O)c1ccc(Cl)cc1)C(=O)NCc1ccco1 (configuration not stated) | -16.2% (inactive)
28 | CCc1nnc(NC(=O)C2CC(=O)N(c3ccc4c(c3)OCCO4)C2)s1 (configuration not stated) | -3.71% (inactive)
29 | CC(=O)Nc1ccc(S(=O)(=O)Nc2nc(-c3ccc(C(C)(C)C)cc3)cs2)cc1 | 0.664% (inactive)
30 | Cc1c(Cl)c([N+](=O)[O-])nn1CCCC(=O)Nc1cc(Cl)ccc1Cl | -2.88% (inactive)
31 | CCCCN(CC)C(=S)Nc1ccc2nc3n(c(=O)c2c1)CCCCC3 | 2.4% (inactive)
32 | COc1ccc(C2/C(=C(/O)c3ccc4c(c3)CC(C)O4)C(=O)C(=O)N2Cc2ccncc2)cc1 (configuration not stated) | 1.18% (inactive)
33 | O=C(NCCCN1CCOCC1)c1cc(-c2ccccc2F)no1 | 26.3% (inactive)
34 | O=C(COC(=O)CNS(=O)(=O)c1ccc(F)c(F)c1F)NC1CCCC1 | 2.52% (inactive)
35 | CCOc1ccc(C(=O)NC(=S)Nc2ccc(N3CCOCC3)c(Cl)c2)cc1[N+](=O)[O-] | 84% (active)
36 | O=C(N/N=C/c1cccc([N+](=O)[O-])c1)c1ccncc1 | 1.34% (inactive)
37 | O=C(Nc1cccc(Cl)c1)c1cncn1-c1ccc(F)cc1 | -0.257% (inactive)
38 | CCOc1ccc2nc(NC(=O)c3cc([N+](=O)[O-])ccc3N3CCOCC3)sc2c1 | 50.1% (active)
39 | Cc1ccc(NC(=O)C2CC(=O)N(c3ccc4c(c3)OCCO4)C2)cc1S(=O)(=O)N1CCCCCC1 (configuration not stated) | -2.91% (inactive)
40 | CC1(C)SC2C(NC(=O)COc3ccccc3)C(=O)N2C1C(=O)O (configuration not stated) | 102% (active)
41 | Cn1c(=O)oc2cc(S(=O)(=O)NCCC(=O)NCc3ccccc3Cl)ccc21 | 2.05% (inactive)
42 | Cc1cc(C)c(S(=O)(=O)Nc2c(C)n(C)n(-c3ccccc3)c2=O)cc1[N+](=O)[O-] | 4.05% (inactive)
43 | O=C(Nc1nnc(C2COc3ccccc3O2)o1)c1ccc(F)cc1 (configuration not stated) | 103% (active)
44 | O=C(O)c1cccc(S(=O)(=O)Nc2ccc(O)cc2Sc2nc3ccccc3s2)c1 | 8.92% (inactive)
45 | CCN1CCN(C(=O)N(Cc2ccc(Cl)cc2)S(=O)(=O)c2ccc(C)cc2)CC1 | -0.707% (inactive)
46 | COc1cc(/C=C(\C#N)c2nc3c(s2)CC(C)CC3)ccc1O (configuration not stated) | 10.1% (inactive)

Row | SMILES | inhibition
47 | COCCN(CCOC)C(=S)Nc1ccccc1Cl | -4.57% (inactive)
48 | CCN1CCN(C(c2cccnc2)c2cc(Cl)c3cccnc3c2O)CC1 (configuration not stated) | 28.1% (inactive)
49 | Cc1c(Cl)c([N+](=O)[O-])nn1Cc1ccc(C(=O)N/N=C\c2cc(Cl)ccc2O)o1 | 96.5% (active)
50 | CCN(CC)S(=O)(=O)c1ccc(N2CCOCC2)c(NC(=O)C2CSC3(C)CCC(=O)N23)c1 (configuration not stated) | 52.3% (active)
51 | Cc1cc(C(=O)CCC(=O)NNC(=O)c2ccccc2O)c(C)s1 | 12.7% (inactive)
52 | CN(C)CCCN(C(=O)c1ccc(S(=O)(=O)N2CCCCCC2)cc1)c1nc2cc3c(cc2s1)OCCO3 | -2.65% (inactive)
53 | COCC1CCN(C(=O)C2CCC(=O)N(CC3CCCCC3)C2)CC1 (configuration not stated) | -1.21% (inactive)
54 | Cc1cc(N)n2nc(-c3ccc(C(C)(C)C)cc3)cc2n1 | 38.2% (inactive)
55 | COc1ccc2[nH]c(=O)c(CNc3ccc(C)c(C)c3)cc2c1 | 26.7% (inactive)
56 | O=C(C[n+]1ccccc1)N/N=C/c1ccc(O)cc1 | -9.65% (inactive)
57 | COc1ccccc1OCCNc1cc(N2CCOCC2)ccc1[N+](=O)[O-] | -5.71% (inactive)
58 | Cc1ccc(SCc2c(C(=O)N/N=C/c3cccnc3)nnn2-c2nonc2N)cc1 | 3.15% (inactive)
59 | CN(C)CCCN1C(=O)CSC1c1ccc([N+](=O)[O-])cc1 (configuration not stated) | 2.76% (inactive)
60 | O=C(Nc1ncc([N+](=O)[O-])s1)C1COc2ccccc2O1 (configuration not stated) | -8.31% (inactive)
61 | CCC(c1nnc(SCC(=O)NNC(=O)c2ccccc2)n1Cc1ccccc1)N(C)C (configuration not stated) | -9.47% (inactive)
62 | CCCCC(=O)NNC(=S)NC(=O)C(c1ccccc1)c1ccccc1 | 85.9% (active)
63 | COc1ccc(CCNC(=O)CSc2nc3[nH]ncc3c(=O)n2-c2cccc(C(F)(F)F)c2)cc1OC | -2.08% (inactive)
64 | CSc1nc2ccccc2c(=O)n1Cc1ccc(F)cc1 | 18.7% (inactive)
65 | CC(C)(C)c1cc(C(=O)N/N=C/c2ccc([N+](=O)[O-])s2)n[nH]1 | 51.8% (active)
66 | CCCN(CCC)c1c([N+](=O)[O-])c(=O)oc2ccccc12 | -5.31% (inactive)
67 | CCOC(=O)C1(CCOc2ccccc2)CCN(Cc2cc(OC)cc(OC)c2)CC1 | -5.86% (inactive)
68 | CO/N=C(\C(=O)N[C@@H]1C(=O)N2C(C(=O)O)=C(COC(C)=O)CS[C@H]12)c1csc(N)n1 (stereo in doubt) | 33% (inactive)
69 | CC(C)c1nc2cc(C(=O)NC(C)c3cnn(C)c3)ccc2o1 (configuration not stated) | -0.746% (inactive)

Row | SMILES | inhibition
70 | Cc1nnc(SCC2=C(C(=O)O)N3C(=O)C(NC(=O)Cn4nc(C)c(Cl)c4C)C3SC2)s1 (configuration not stated) | 88.3% (active)
71 | CCOCC(=O)Nc1ncc(S(=O)(=O)c2ccc([N+](=O)[O-])cc2)s1 | -0.334% (inactive)
72 | O=C(COC(=O)c1ccc(Oc2ccccc2)cc1)Nc1nnc(-c2ccccc2)o1 | 79.8% (active)
73 | CCCCSc1nc2c(c(=O)n1CC)SC(C)C2 (configuration not stated) | -4.67% (inactive)
74 | CN(C(=O)CN1C(=O)NC(C)(CCc2ccccc2)C1=O)c1ccccc1 (configuration not stated) | -1.34% (inactive)
75 | CCCCCCOc1ccc(OC(=O)c2cccnc2)cc1 | -1.41% (inactive)
76 | COc1ccc(C(=O)NC(=S)NNC(=O)CCc2ccccc2)cc1 | 9.14% (inactive)
77 | CC1(C)C2CCC1(CS(=O)(=O)NCCc1c[nH]c3ccccc13)C(=O)C2 (configuration not stated) | -7.05% (inactive)
78 | C/C(CC(C)C)=N\Oc1nc(C)cc(C)n1 | -4.06% (inactive)
79 | Cc1ccc(C(=O)NNC(=O)C(C)Oc2ccc3ccccc3c2)o1 (configuration not stated) | -4.95% (inactive)
80 | O=C(O)CCn1cc(/C=C/C(=O)c2ccc(Cl)cc2)c(-c2cccc(Br)c2)n1 | 63.3% (active)
81 | COc1ccc(OC)c(NC(=O)c2ccc3c(c2)CCN3S(C)(=O)=O)c1 | -4.51% (inactive)
82 | COc1ccccc1CCC(=O)NNC(=O)c1ccncc1 | -5.32% (inactive)
83 | Cc1nn(CCCC(=O)NCc2ccccc2Cl)c(=O)c2nccn12 | -6.9% (inactive)
84 | COc1ccc2c(c1)CC[C@@H]1[C@@H]2CC[C@]2(C)C(=O)CC[C@@H]12 | -7.32% (inactive)
85 | CCOc1ccc(-c2n[nH]c(C)c2-c2ccccn2)c(O)c1 | -4.57% (inactive)
86 | O=C(NCc1ccccc1)C(c1ccco1)N(C(=O)c1csnn1)c1ccccc1F (configuration not stated) | 1.53% (inactive)
87 | COc1ccc(CC(=O)NCC(=O)N/N=C/c2cc(Br)ccc2OC)cc1 | 4.99% (inactive)
88 | CCOC(=O)c1ccc2c(c1)nc(SCC(=O)NC(C)C)n2CC | -3.36% (inactive)
89 | COCCN(C(=O)COC(=O)Cc1cccc(OC)c1)c1c(N)n(Cc2ccccc2)c(=O)[nH]c1=O | -1.12% (inactive)
90 | COc1ccc(CCNC2=CC(=O)CC(C)(C)C2)cc1 | -6.22% (inactive)
91 | O=C(N/N=C/c1ccc([N+](=O)[O-])o1)c1cccc(S(=O)(=O)N2CCOCC2)c1 | 5.79% (inactive)
92 | O=C(Nc1cccc(Cl)c1)Nc1nnc(-c2ccccc2)o1 | 5.48% (inactive)
